Among the data in article PMC7862700, “An all-to-all approach to the identification of sequence-specific readers for epigenetic DNA modifications on cytosine” are binding signal values, retold here.

What all share (experiment): DAPPL (digital affinity profiling via proximity ligation, sequencing); 10 mM Tris-HCl pH 7.5, 50 mM NaCl, 1 mM DTT, 4% glycerol, room temperature, 30 min; GST-TFs on glutathione beads, 16-mer random dsDNA library, 0.1% formaldehyde crosslink after washing; high values mean tight binding
One test concerns the target T1, FLI1 (Homo sapiens, UniProt Q01543 1-452).
T1 sequence: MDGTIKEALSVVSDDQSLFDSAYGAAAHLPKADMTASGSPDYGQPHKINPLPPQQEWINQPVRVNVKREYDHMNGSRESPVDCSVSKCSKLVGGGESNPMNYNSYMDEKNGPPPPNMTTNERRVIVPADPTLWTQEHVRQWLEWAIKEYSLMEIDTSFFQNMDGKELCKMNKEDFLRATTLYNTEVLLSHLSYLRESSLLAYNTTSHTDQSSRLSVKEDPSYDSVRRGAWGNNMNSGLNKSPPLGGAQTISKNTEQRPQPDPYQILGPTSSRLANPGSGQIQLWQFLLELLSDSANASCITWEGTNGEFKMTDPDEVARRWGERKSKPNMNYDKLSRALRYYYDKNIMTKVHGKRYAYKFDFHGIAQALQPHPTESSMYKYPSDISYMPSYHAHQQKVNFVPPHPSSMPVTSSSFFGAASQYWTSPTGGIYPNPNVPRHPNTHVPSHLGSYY
To be noted: protein: recombinant; tags: N-terminal GST; dsDNA, one strand shown. The gist of the method:
(§1)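 Binding signal is given per hexamer as its read frequency for a factor divided by its frequency in the tag-only sample. GST-fused human transcription factors were expressed in yeast, captured on glutathione beads, barcoded with DNA and pooled with that sample, then incubated with 200 nmole of a 16-mer random double-stranded DNA library in Tris/NaCl/DTT/glycerol buffer for 30 min at room temperature. The pools were then washed, crosslinked, proximity-ligated, amplified by PCR and sequenced on an Illumina NextSeq500.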

Another test deals with T2, ELK1 (Homo sapiens, UniProt P19419 1-428).
T2 sequence: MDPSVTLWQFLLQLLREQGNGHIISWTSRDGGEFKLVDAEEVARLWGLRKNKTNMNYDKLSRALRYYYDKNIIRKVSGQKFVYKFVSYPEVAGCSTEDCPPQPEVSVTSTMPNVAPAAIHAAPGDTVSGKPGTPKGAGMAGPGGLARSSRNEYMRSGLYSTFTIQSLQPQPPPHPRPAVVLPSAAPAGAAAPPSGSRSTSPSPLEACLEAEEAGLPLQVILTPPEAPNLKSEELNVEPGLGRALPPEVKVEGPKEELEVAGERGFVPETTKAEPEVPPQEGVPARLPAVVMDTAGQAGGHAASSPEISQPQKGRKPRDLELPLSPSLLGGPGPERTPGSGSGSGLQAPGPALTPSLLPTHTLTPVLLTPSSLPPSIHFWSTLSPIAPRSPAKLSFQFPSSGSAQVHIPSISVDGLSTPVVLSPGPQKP
As to conditions: protein: recombinant; tags: N-terminal GST; dsDNA, one strand shown. The gist of the method:
as §1

The target of the next test is T3, GABPA (Homo sapiens, UniProt Q06546 1-454).
T3 sequence: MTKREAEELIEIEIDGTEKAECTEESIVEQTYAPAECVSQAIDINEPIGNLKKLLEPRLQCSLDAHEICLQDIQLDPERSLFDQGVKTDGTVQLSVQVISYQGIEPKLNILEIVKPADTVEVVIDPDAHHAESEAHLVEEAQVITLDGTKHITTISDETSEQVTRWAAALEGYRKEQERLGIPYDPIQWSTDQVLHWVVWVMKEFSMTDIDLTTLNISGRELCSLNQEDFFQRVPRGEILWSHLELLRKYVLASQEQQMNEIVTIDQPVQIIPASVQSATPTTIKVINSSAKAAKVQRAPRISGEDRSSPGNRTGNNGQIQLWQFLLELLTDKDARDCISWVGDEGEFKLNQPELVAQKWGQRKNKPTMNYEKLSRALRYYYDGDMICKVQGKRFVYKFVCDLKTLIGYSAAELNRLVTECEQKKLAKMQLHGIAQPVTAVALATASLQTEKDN
To be noted: protein: recombinant; tags: N-terminal GST; dsDNA, one strand shown. The gist of the method: as §1

Another test deals with T4, ERG (Homo sapiens, UniProt P11308 1-479).
T4 sequence: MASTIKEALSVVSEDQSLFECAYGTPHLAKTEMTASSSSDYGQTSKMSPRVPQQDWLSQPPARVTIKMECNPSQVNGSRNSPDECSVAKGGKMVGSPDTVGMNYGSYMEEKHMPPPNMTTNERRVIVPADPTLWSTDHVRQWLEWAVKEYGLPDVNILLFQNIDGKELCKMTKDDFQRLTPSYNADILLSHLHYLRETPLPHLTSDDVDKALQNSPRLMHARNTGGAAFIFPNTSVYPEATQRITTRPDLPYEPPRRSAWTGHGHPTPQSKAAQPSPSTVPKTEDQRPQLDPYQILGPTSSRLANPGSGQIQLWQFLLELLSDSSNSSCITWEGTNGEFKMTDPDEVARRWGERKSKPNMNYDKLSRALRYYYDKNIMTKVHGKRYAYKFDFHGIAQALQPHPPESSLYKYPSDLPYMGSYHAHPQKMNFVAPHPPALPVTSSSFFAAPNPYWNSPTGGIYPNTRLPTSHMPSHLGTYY
To be noted: protein: recombinant; tags: N-terminal GST; dsDNA, one strand shown. A digest of the protocol:
as §1

The target in the next test is ELF1 (Homo sapiens, UniProt P32519 1-619). As to conditions: protein: recombinant; tags: N-terminal GST; dsDNA, one strand shown. A digest of the protocol: as §1
Sequence of ELF1 (P32519 whole entry): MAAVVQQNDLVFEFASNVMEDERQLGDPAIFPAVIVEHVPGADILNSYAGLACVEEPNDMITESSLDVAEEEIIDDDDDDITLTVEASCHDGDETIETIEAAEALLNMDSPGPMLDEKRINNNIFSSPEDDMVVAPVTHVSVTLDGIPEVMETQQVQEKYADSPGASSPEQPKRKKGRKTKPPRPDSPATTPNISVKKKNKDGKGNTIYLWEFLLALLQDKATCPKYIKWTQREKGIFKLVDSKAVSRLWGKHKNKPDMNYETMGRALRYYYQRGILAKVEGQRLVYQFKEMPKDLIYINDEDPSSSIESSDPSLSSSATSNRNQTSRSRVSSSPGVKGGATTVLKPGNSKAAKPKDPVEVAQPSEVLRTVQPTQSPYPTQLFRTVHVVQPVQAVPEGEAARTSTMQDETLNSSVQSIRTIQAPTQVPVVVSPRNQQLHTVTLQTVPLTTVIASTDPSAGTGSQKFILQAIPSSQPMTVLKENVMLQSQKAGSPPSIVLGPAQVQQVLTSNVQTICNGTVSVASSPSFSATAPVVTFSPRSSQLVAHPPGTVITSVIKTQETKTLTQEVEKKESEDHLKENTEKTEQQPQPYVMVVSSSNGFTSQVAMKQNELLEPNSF
In a further test the target is T5, EHF (Homo sapiens, UniProt Q9NZC4 1-300).
T5 sequence: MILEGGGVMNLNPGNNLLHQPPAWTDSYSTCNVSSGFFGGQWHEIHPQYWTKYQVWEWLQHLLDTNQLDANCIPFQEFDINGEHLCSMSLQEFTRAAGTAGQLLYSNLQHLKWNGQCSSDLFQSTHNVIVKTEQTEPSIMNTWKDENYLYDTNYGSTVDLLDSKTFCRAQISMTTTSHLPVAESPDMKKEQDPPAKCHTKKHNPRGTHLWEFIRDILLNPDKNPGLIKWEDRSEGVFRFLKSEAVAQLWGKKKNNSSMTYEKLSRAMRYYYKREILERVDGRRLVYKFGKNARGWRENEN
As to conditions: protein: recombinant; tags: N-terminal GST; dsDNA, one strand shown. The gist of the method: as §1

A further test deals with SPI1 (Homo sapiens, UniProt P17947 1-270). As to conditions: protein: recombinant; tags: N-terminal GST; dsDNA, one strand shown. A digest of the protocol:
as §1

The target in a further test is SPIB (Homo sapiens, UniProt Q01892 1-262). To be noted: protein: recombinant; tags: N-terminal GST; dsDNA, one strand shown. The gist of the method:
as §1

The target in a further test is T6, ELK3 (Homo sapiens, UniProt P41970 1-407).
T6 sequence: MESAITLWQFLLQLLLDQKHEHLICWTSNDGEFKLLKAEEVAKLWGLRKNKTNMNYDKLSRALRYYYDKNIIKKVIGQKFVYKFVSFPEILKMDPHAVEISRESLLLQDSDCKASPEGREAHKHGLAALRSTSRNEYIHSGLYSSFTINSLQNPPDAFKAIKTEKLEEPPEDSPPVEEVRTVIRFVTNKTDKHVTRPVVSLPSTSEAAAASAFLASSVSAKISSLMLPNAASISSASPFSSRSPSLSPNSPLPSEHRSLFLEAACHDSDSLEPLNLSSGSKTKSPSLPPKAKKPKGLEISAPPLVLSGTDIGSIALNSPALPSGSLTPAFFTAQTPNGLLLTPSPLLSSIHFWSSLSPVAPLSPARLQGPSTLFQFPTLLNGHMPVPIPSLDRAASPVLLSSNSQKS
To be noted: protein: recombinant; tags: N-terminal GST; dsDNA, one strand shown. The gist of the method: as §1

The target of the next test is T7, FEV (Homo sapiens, UniProt Q99581 1-238).
T7 sequence: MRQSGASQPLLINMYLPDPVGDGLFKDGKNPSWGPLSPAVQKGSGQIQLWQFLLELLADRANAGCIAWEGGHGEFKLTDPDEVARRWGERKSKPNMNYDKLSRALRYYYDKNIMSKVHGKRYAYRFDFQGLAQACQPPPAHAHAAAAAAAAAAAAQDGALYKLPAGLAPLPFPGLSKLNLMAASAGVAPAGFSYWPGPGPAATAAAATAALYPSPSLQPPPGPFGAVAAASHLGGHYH
To be noted: protein: recombinant; tags: N-terminal GST; dsDNA, one strand shown. The gist of the method: as §1

The target of another test is ETV5 (Homo sapiens, UniProt P41161 1-510). To be noted: protein: recombinant; tags: N-terminal GST; dsDNA, one strand shown. A digest of the protocol: as §1
Sequence of ETV5 (P41161 whole entry): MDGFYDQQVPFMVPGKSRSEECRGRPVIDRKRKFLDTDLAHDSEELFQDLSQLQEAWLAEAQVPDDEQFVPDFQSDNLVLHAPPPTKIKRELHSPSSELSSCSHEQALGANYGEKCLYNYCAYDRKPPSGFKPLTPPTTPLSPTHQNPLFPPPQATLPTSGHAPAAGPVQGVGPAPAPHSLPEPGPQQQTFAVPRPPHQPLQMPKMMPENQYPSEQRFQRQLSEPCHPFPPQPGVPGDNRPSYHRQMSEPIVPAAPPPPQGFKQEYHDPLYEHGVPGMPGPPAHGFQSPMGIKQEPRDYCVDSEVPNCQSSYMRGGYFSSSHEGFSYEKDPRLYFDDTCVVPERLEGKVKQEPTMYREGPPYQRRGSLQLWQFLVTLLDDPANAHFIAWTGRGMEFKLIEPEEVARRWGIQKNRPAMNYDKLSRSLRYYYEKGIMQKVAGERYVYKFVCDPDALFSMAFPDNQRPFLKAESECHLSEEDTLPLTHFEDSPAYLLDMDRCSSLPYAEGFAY
For a further test, the target named is HSF1 (Homo sapiens, UniProt Q00613 1-529). As to conditions: protein: recombinant; tags: N-terminal GST; chain copies: 3; dsDNA, one strand shown. A digest of the protocol: as §1
Sequence of HSF1 (Q00613 whole entry): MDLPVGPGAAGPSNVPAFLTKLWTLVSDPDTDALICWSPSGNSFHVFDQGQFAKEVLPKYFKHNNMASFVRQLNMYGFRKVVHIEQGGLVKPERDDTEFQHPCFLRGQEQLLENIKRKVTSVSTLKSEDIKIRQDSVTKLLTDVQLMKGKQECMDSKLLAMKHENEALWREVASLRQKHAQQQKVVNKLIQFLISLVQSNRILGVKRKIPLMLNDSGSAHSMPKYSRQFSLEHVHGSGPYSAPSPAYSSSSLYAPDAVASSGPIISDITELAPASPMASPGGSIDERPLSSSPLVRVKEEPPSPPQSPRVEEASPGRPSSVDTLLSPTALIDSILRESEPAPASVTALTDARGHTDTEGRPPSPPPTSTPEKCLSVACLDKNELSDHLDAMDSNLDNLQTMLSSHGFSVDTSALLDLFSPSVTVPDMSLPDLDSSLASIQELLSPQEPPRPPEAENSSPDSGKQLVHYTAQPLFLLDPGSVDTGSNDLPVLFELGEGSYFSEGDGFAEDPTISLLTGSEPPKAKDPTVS
Another test concerns the target T8, SPIC (Homo sapiens, UniProt Q8N5J4 1-248).
T8 sequence: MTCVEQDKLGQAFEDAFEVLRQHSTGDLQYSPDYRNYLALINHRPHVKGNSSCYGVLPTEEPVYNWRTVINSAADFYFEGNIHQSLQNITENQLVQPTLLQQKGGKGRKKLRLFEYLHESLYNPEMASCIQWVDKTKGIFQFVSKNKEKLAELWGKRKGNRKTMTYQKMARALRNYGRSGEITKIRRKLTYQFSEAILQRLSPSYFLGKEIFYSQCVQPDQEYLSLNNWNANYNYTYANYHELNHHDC
As to conditions: protein: recombinant; tags: N-terminal GST; dsDNA, one strand shown. The gist of the method:
as §1

For a further test, the target named is ELF4 (Homo sapiens, UniProt Q99607 1-663). To be noted: protein: recombinant; tags: N-terminal GST; dsDNA, one strand shown. A digest of the protocol: as §1
Sequence of ELF4 (Q99607 whole entry): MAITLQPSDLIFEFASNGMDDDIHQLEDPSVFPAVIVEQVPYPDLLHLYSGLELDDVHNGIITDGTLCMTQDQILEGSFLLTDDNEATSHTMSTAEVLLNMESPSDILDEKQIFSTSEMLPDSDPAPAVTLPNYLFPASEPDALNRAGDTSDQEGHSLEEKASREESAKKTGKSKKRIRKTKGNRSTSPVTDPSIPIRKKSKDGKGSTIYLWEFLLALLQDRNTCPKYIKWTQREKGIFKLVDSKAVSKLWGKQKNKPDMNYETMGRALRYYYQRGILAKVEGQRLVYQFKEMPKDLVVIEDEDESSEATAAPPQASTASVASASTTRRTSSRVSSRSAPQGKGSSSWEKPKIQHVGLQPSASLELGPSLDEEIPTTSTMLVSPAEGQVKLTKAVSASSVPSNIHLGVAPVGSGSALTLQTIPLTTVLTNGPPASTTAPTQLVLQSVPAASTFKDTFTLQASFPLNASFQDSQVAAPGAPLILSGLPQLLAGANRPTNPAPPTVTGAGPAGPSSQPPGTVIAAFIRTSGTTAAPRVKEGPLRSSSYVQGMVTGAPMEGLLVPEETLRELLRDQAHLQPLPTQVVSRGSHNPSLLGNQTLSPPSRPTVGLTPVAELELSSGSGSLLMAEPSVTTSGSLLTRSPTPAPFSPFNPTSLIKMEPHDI
A further test addresses T9, ELK4 (Homo sapiens, UniProt P28324-2 1-405).
T9 sequence: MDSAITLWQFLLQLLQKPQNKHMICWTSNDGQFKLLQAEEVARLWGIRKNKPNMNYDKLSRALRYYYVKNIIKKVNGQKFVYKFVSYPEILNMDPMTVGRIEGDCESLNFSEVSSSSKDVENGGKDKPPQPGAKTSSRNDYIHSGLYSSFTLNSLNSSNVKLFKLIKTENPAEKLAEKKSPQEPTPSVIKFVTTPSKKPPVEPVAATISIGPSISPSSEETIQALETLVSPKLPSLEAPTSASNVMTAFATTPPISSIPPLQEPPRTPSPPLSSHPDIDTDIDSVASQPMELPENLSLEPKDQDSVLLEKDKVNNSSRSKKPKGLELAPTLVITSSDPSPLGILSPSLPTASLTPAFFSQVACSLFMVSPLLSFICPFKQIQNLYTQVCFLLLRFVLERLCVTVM
To be noted: protein: recombinant; tags: N-terminal GST; dsDNA, one strand shown. A digest of the protocol:
as §1

Another test has as its target T10, ETV2 (Homo sapiens, UniProt O00321 1-342).
T10 sequence: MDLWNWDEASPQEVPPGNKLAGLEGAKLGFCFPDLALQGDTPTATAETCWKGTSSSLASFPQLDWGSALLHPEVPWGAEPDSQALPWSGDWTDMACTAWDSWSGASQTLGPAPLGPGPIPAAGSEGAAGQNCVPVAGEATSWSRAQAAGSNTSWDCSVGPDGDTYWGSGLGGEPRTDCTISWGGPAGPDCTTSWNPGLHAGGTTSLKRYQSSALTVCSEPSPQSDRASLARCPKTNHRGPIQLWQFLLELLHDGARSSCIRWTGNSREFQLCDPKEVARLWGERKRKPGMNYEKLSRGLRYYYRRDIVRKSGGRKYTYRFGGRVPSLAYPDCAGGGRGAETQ
As to conditions: protein: recombinant; tags: N-terminal GST; dsDNA, one strand shown. A digest of the protocol:
as §1

Another test concerns the target T11, ELF3 (Homo sapiens, UniProt P78545 1-371).
T11 sequence: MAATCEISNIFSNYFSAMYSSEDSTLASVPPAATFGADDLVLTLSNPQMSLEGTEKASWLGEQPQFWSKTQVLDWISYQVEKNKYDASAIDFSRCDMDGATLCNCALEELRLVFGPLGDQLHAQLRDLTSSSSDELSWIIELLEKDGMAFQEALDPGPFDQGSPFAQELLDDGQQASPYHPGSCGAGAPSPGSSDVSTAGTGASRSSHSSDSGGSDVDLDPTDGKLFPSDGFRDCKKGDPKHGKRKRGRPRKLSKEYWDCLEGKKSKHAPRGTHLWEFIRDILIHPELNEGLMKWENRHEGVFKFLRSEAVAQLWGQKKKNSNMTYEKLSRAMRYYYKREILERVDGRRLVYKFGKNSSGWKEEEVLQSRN
To be noted: protein: recombinant; tags: N-terminal GST; dsDNA, one strand shown. A digest of the protocol:
as §1

The target in another test is CRX (Homo sapiens, UniProt O43186 1-299). To be noted: protein: recombinant; tags: N-terminal GST; dsDNA, one strand shown. The gist of the method: as §1
Sequence of CRX (O43186 whole entry): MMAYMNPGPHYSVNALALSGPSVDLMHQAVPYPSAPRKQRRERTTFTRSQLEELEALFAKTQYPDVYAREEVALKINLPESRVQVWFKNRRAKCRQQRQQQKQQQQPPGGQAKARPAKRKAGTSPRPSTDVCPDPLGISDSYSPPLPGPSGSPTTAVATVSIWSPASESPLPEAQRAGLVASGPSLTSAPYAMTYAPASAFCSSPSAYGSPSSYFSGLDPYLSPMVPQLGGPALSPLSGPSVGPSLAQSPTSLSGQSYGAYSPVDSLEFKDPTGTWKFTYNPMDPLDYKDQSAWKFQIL
The next test has as its target ETV1 (Homo sapiens, UniProt P50549 1-477). As to conditions: protein: recombinant; tags: N-terminal GST; dsDNA, one strand shown. A digest of the protocol: as §1

Sequence of SPIB (Q01892 whole entry): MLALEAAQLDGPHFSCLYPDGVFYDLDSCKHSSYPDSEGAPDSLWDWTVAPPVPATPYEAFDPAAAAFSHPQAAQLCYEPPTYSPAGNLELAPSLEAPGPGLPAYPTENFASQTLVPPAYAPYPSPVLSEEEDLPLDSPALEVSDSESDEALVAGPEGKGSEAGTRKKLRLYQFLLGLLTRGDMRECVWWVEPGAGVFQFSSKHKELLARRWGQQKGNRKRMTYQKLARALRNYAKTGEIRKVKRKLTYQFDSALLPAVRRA
Sequence of ETV1 (P50549 whole entry): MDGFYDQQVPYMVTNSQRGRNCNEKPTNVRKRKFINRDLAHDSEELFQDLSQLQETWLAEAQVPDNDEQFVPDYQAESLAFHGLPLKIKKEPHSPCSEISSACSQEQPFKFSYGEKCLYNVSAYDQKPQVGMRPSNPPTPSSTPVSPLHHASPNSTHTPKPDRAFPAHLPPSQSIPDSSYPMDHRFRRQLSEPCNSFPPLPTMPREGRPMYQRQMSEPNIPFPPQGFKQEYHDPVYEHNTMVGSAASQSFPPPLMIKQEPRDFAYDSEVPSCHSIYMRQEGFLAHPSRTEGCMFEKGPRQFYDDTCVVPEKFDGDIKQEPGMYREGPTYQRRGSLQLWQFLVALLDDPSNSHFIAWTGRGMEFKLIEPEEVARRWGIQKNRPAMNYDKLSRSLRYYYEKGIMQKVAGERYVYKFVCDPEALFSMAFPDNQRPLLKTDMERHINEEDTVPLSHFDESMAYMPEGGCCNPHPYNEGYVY

Consider ATCTCA, for which the binding signal with FLI1 is 1.17 fold enrichment (6-mer frequency, TF over GST control); with ELK1, 1.18 fold enrichment (6-mer frequency, TF over GST control); with GABPA it was 1.15 fold enrichment (6-mer frequency, TF over GST control); with ERG, 1.11 fold enrichment (6-mer frequency, TF over GST control); with ELF1, 1.2 fold enrichment (6-mer frequency, TF over GST control); with EHF, 1.25 fold enrichment (6-mer frequency, TF over GST control). In addition, the binding signal was 1.12 fold enrichment (6-mer frequency, TF over GST control) with SPI1; 1.19 fold enrichment (6-mer frequency, TF over GST control) in the test with SPIB; 1.18 fold enrichment (6-mer frequency, TF over GST control) in the test with ELK3; 1.16 fold enrichment (6-mer frequency, TF over GST control) with FEV; 1.18 fold enrichment (6-mer frequency, TF over GST control) in the test with ETV5; 1.19 fold enrichment (6-mer frequency, TF over GST control) in the test with HSF1. In addition, the binding signal is 1.14 fold enrichment (6-mer frequency, TF over GST control) with SPIC; 1.18 fold enrichment (6-mer frequency, TF over GST control) with ELF4; 1.14 fold enrichment (6-mer frequency, TF over GST control) with ELK4; 1.23 fold enrichment (6-mer frequency, TF over GST control) with ETV2; 1.22 fold enrichment (6-mer frequency, TF over GST control) with ELF3; 1.51 fold enrichment (6-mer frequency, TF over GST control) with CRX. In the test with ETV1, the binding signal was 1.16 fold enrichment (6-mer frequency, TF over GST control).
